# “And” between values parts separate entries of the source, which are not always exact repeats. Equal entries are not always repeated. Inconclusive results are not listed. More than one record can exist for a structure, and the calls need not agree. The list shows a part of the results. The source made the active and inactive calls. Rule as the data show it, unless noted: active = percent of DMSO control GFP below about 86%; inactive = the rest, inconclusive results apart.
# Tests used:
# [1] = yeast TOR pathway RPL19A-GFP modulators, primary screen, cell-based, S. cerevisiae, multiplex flow cytometry (AID 1862);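 also: lower values mimic rapamycin by blocking the RPL19A rise seen in DMSO cells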; details: S. cerevisiae RPL19A-GFP strain, flow cytometry fluorescence, 3 h; at 10 µM; stronger effect = lower value
# [2] = modulators of MEP2-GFP levels in yeast, primary screen, S. cerevisiae, multiplex flow cytometry (AID 1867;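 active = GFP response, as percent of the DMSO control, above the screen-wide mean plus 3 SD, about 139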;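 also: median GFP channel fluorescence of barcode-gated MEP2-GFP cells measured by flow cytometry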); details: S. cerevisiae MEP2-GFP strain, 3 h, at 10 µM, stronger effect = higher value, 100% means same as DMSO wells
# [3] = modulators of CIT2-GFP expression in yeast, primary screen, S. cerevisiae, GFP fusion, multiplex flow cytometry (AID 1870;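 active = percent response above a set limit, the screen-wide mean plus 3 SD, cut at about 130% in these data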;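 also: barcoded CIT2-GFP strain pooled with four other GFP strains with rapamycin as positive control; median GFP fluorescence per well over plate mean of DMSO wells so 100% = DMSO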); details: 3 h, at 10 µM, stronger effect = higher value
# [4] = modulators of LAP4-GFP expression in yeast, primary screen, S. cerevisiae, multiplex flow cytometry (AID 1873;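 active = GFP signal, as percent of the solvent control, above the screen mean plus 3 SD, about 149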); details: 3 h, at 10 µM, stronger effect = higher value
# [5] = modulators of AGP1-GFP expression in yeast TOR pathway, primary screen, cell-based, multiplex flow cytometry, S. cerevisiae (AID 1887;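 active = GFP signal above the screen-wide mean plus 3 SD, that is over about 124.5% of the solvent control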;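 also: AGP1-GFP fusion strain of S. cerevisiae within a five-strain barcoded multiplex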); details: 3 h, at 10 µM, stronger effect = higher value
# [6] = RPL19A-GFP modulators, yeast TOR pathway, confirmation, cell-based, S. cerevisiae, flow cytometry, cherry picks, mother/daughter gates (AID 2270;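 active = GFP response below 50% of the DMSO control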); details: S. cerevisiae RPL19A-GFP strain, 3 h, at 10 µM, stronger effect = lower value, 100 = same GFP as DMSO wells
# [7] = LAP4-GFP expression modulators in yeast, confirmation, cell-based, cherry picks, flow cytometry, mother/daughter gates (AID 2271;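 active = GFP response above 150% of the DMSO control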;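 also: ratio of sample to DMSO plate mean so 100% equals DMSO level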); details: S. cerevisiae LAP4-GFP strain, 3 h, at 10 µM, stronger effect = higher value, 100 means same as DMSO control
# [8] = modulators of MEP2-GFP levels in yeast, confirmation, S. cerevisiae, flow cytometry GFP, cherry picks (AID 2272;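 active = GFP response above 150% of the DMSO control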;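 also: ratio of well signal to plate DMSO mean so 100% equals DMSO level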); details: S. cerevisiae MEP2-GFP strain, 3 h, at 10 µM, stronger effect = higher value
# [9] = modulators of CIT2-GFP expression in yeast, confirmation, S. cerevisiae, GFP fusion, cherry picks, mother/daughter gates (AID 2274;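 active = GFP response above 150% of the DMSO level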); details: S. cerevisiae CIT2-GFP strain, flow cytometry, 3 h, at 10 µM, stronger effect = higher value
# [10] = inhibitors of CD8+ T cell-vesicle binding, pilot screen, LFA-1/ICAM-1 modulator project, MLPCN validation set, flow cytometry (AID 2523;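 active = response below a set limit, under 55% cells CD8-positive and vesicle-bound, and CD8 cells' 90th-percentile brightness under 279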;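 as to vesicle binding response: mean PE anti-B7-1 fluorescence of CD8+ cells relative to row control; 100% = QL9-loaded vesicles with DMSO vehicle in the same plate row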); details: 2C mouse CD8+ T cells, at 7 µM, stronger effect = lower value; double positive events: measured here: CD8+/vesicle+ event percentage
# [11] = target: Regulator of G-protein signaling 16 (Homo sapiens) (UniProt O15492); assay: modulators of RGS–Galpha-o binding, primary screen, biochemical, multiplexed beads, flow cytometry, RGS4/7/8/16/19 (AID 1504); details: multiplexed bead flow cytometry, measured here: RGS16 interaction, at 10 µM;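 also: fluorescently labeled Galpha-o bound to GDP with aluminium fluoride binding biotinylated RGS beads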
# [12] = target: Regulator of G-protein signaling 19 (Homo sapiens) (UniProt P49795); assay: as above; details: multiplexed bead flow cytometry, measured here: RGS19 interaction, at 10 µM
# [13] = target: Regulator of G-protein signaling 7 (Homo sapiens) (UniProt P49802); assay: as above; details: multiplexed bead flow cytometry, measured here: RGS7 interaction, at 10 µM
# [14] = target: Regulator of G-protein signaling 8 (Homo sapiens) (UniProt P57771); assay: as above; details: multiplexed bead flow cytometry, measured here: RGS8 interaction, at 10 µM
# [15] = disruption of biotin probe capture by avidin, counter-screen for RGS protein interaction modulators, biochemical, flow cytometry, bead-based (AID 1783;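 active = inhibition above 50%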;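 also: median green fluorescence of gated singlet beads compared with DMSO control wells; 0% = DMSO wells and 100% = complete loss of bead fluorescence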); details: streptavidin beads, fluorescein-biotin binding; at 10 µM, stronger effect = higher value
# [16] = target: Guanine nucleotide-binding protein G(o) subunit alpha (Homo sapiens) (UniProt P09471); assay: RGS8-Galphao binding modulators, confirmation, biochemical, multiplexed bead flow cytometry, single concentration (AID 1836; in the data active = binding response below about 72% or above about 130%; inactive = in between;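 also: Galphao activated as GDP AlF4 complex before binding bead RGS8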); details: bead-based flow cytometry RGS8-Galphao binding, fluorescence; at 10 µM; actives lie on both sides
# [17] = target: Guanine nucleotide-binding protein G(o) subunit alpha (Homo sapiens) (UniProt P09471); assay: RGS7-Galphao binding modulators, confirmation, biochemical, multiplexed bead flow cytometry, single concentration (AID 1837; in the data active = response below about 75% or above about 130%; inactive = in between;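 also: fluorescent Galphao activated with GDP and aluminum fluoride binding bead-coupled RGS7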); details: bead-based flow cytometry RGS7-Galphao binding; at 10 µM; actives lie on both sides
# [18] = target: Regulator of G-protein signaling 16 (Homo sapiens) + Guanine nucleotide-binding protein G(o) subunit alpha (Homo sapiens) (UniProt O15492+P09471); assay: modulators of RGS16-Galphao protein binding, confirmation, biochemical, single concentration, multiplexed bead flow cytometry (AID 1838; in the data active = response below about 74% or above about 130%; inactive = in between;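 also: Galphao activated as the GDP aluminium fluoride complex binding bead-coupled RGS16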); details: bead-based flow cytometry, at 10 µM, actives lie on both sides
# [19] = target: Guanine nucleotide-binding protein G(o) subunit alpha (Homo sapiens) (UniProt P09471); assay: modulators of RGS4-Galphao protein binding, confirmation, biochemical, single concentration, multiplexed bead flow cytometry (AID 1840; in the data active = binding response below about 74% or above about 130%; inactive = in between); details: at 10 µM, actives lie on both sides
# [20] = target: Guanine nucleotide-binding protein G(o) subunit alpha (Homo sapiens) + Regulator of G-protein signaling 19 (Homo sapiens) (UniProt P09471+P49795); assay: regulators of RGS19-Galphao binding, confirmation, biochemical, single point, multiplexed bead flow cytometry (AID 1841; in the data active = response below about 50% or above about 160%; inactive = in between;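 also: 100% = no compound control and 0% = blank background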); details: bead-based flow cytometry RGS19-Galphao binding; at 10 µM; actives lie on both sides
# [21] = measured here: daughter cell gate
# [22] = measured here: mother cell gate
# [23] = measured here: daughter cell gate response
# [24] = measured here: mother cell gate response
# Sequence of Guanine nucleotide-binding protein G(o) subunit alpha (Homo sapiens) (P09471 whole entry, looked up): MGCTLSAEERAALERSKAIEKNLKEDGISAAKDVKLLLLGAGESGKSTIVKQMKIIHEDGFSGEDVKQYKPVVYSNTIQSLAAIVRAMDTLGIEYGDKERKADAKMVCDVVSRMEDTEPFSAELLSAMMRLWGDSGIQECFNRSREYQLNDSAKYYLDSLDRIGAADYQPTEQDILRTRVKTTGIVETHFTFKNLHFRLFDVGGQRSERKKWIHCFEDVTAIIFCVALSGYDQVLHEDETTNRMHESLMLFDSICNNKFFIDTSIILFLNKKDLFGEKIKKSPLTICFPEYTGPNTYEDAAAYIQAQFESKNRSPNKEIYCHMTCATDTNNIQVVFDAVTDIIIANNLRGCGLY
# Sequence of Guanine nucleotide-binding protein G(o) subunit alpha (Homo sapiens) + Regulator of G-protein signaling 19 (Homo sapiens) (P09471 whole entry, looked up): as above
# Sequence of Guanine nucleotide-binding protein G(o) subunit alpha (Homo sapiens) + Regulator of G-protein signaling 19 (Homo sapiens) (P49795 whole entry, looked up): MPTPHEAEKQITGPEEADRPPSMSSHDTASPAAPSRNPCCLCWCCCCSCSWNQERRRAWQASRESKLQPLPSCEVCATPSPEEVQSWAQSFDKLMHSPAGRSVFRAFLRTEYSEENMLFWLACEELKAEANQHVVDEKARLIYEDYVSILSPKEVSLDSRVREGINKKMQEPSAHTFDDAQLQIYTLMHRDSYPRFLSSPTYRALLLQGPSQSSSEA
# Sequence of Regulator of G-protein signaling 16 (Homo sapiens) + Guanine nucleotide-binding protein G(o) subunit alpha (Homo sapiens) (O15492 whole entry, looked up): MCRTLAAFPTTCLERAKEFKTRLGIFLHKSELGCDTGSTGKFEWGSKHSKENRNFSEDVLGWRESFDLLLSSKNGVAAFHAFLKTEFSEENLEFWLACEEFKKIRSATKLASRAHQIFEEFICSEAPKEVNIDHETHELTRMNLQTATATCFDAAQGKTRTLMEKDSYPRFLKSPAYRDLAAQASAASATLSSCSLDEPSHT
# Sequence of Regulator of G-protein signaling 16 (Homo sapiens) + Guanine nucleotide-binding protein G(o) subunit alpha (Homo sapiens) (P09471 whole entry, looked up): as the sequence (P09471 whole entry, looked up) above
smiles,measurement,setting,value
CS(=O)(=O)Nc1cccc(C(=O)CC2(O)C(=O)Nc3ccc(Br)cc32)c1 (stereo unspecified),percent of DMSO control GFP,[1],85.9% (inactive)
same,GFP response vs DMSO,[2],150% (active)
same,percent response of DMSO control,[3],142% (active)
same,GFP response vs DMSO,[4],139% (inactive)
same,"GFP response, % of DMSO",[5],129% (active)
same,GFP response vs DMSO,[6],101% (inactive)
same,GFP response vs DMSO,[6]; [21],92.4%
same,GFP response vs DMSO,[6]; [22],96.2%
same,GFP response relative to DMSO,[7],98.2% (inactive)
same,GFP response relative to DMSO,[7]; [23],95.9%
same,GFP response relative to DMSO,[7]; [24],96.2%
same,GFP response vs DMSO,[8],99% (inactive)
same,"GFP response, % of DMSO",[9],100% (inactive)
same,"GFP response, % of DMSO",[9]; [21],90.2%
same,"GFP response, % of DMSO",[9]; [22],90.7%
same,double positive events,[10],57.6%
same,vesicle binding response,[10],34.1% (inactive)
COCCNC(=S)N/N=C/c1c(C)[nH]c2ccccc12,RGS16–Galpha-o binding response,[11],153%
same,RGS19–Galpha-o binding response,[12],993%
same,RGS7–Galpha-o binding response,[13],142%
same,RGS8–Galpha-o binding response,[14],105%
same,inhibition,[15],0.1% (inactive)
same,binding response (% of control),[16],105% (inactive)
same,response (percent of control binding),[17],212% [activator] (active)
same,response (% of control binding),[18],134% [activator] (active)
same,binding response (% of control),[19],161% [activator] (active)
same,response (percent of control binding),[20],225% (active)
COc1ccc(CCNC(=O)c2cc3sccc3n2C)cc1OC,inhibition,[15],0.7% (inactive)
same,binding response (% of control),[16],103% (inactive)
same,response (percent of control binding),[17],106% (inactive)
same,response (% of control binding),[18],103% (inactive)
same,binding response (% of control),[19],102% (inactive)
same,response (percent of control binding),[20],114% (inactive)
CN(C)CCCN1c2ccccc2Sc2ccc(Cl)cc21,percent of DMSO control GFP,[1],84.9% (active) and 109% (inactive)
same,GFP response vs DMSO,[2],148% (active) and 129% (inactive)
same,percent response of DMSO control,[3],88.6% (inactive) and 116% (inactive)
same,GFP response vs DMSO,[4],83.1% (inactive) and 94.1% (inactive)
same,"GFP response, % of DMSO",[5],91.5% (inactive) and 115% (inactive)
same,GFP response vs DMSO,[6],101% (inactive)
same,GFP response vs DMSO,[6]; [21],101%
same,GFP response vs DMSO,[6]; [22],102%
same,GFP response relative to DMSO,[7],95% (inactive)
same,GFP response relative to DMSO,[7]; [23],100%
same,GFP response relative to DMSO,[7]; [24],97.2%
same,GFP response vs DMSO,[8],100% (inactive)
same,"GFP response, % of DMSO",[9],106% (inactive)
same,"GFP response, % of DMSO",[9]; [21],103%
same,"GFP response, % of DMSO",[9]; [22],107%
same,double positive events,[10],64.9% and 70.6%
same,vesicle binding response,[10],163% (inactive) and 432% (inactive)
C[C@]12CCC(=O)C=C1CC[C@@H]1[C@@H]2[C@@H](O)C[C@@]2(C)[C@H]1CC[C@]2(O)C(=O)COC(=O)CCC(=O)O,percent of DMSO control GFP,[1],104% (inactive)
same,GFP response vs DMSO,[2],108% (inactive)
same,percent response of DMSO control,[3],110% (inactive)
same,GFP response vs DMSO,[4],119% (inactive)
same,"GFP response, % of DMSO",[5],108% (inactive)
same,GFP response vs DMSO,[6],98% (inactive) and 96.4% (inactive)
same,GFP response vs DMSO,[6]; [21],96.4% and 98.1%
same,GFP response vs DMSO,[6]; [22],101% and 94.9%
same,GFP response relative to DMSO,[7],97.4% (inactive) and 99.2% (inactive)
same,GFP response relative to DMSO,[7]; [23],103% and 97.6%
same,GFP response relative to DMSO,[7]; [24],91.1% and 100%
same,GFP response vs DMSO,[8],100% (inactive)
same,"GFP response, % of DMSO",[9],96.5% (inactive) and 98.3% (inactive)
same,"GFP response, % of DMSO",[9]; [21],94.8% and 99.1%
same,"GFP response, % of DMSO",[9]; [22],92.3% and 97.3%
same,double positive events,[10],43.7%
same,vesicle binding response,[10],165% (inactive)
C[C@]12CC[C@H]3[C@@H](CCC4=CC(=O)CC[C@@]43C)[C@@H]1CC[C@@H]2C(=O)CO,percent of DMSO control GFP,[1],93.7% (inactive)
same,GFP response vs DMSO,[2],119% (inactive)
same,percent response of DMSO control,[3],102% (inactive)
same,GFP response vs DMSO,[4],84.7% (inactive)
same,"GFP response, % of DMSO",[5],84.3% (inactive)
same,GFP response vs DMSO,[6],97.8% (inactive)
same,GFP response vs DMSO,[6]; [21],95.3%
same,GFP response vs DMSO,[6]; [22],98.4%
same,GFP response relative to DMSO,[7],107% (inactive)
same,GFP response relative to DMSO,[7]; [23],106%
same,GFP response relative to DMSO,[7]; [24],106%
same,GFP response vs DMSO,[8],93.5% (inactive)
same,"GFP response, % of DMSO",[9],91.3% (inactive)
same,"GFP response, % of DMSO",[9]; [21],89.9%
same,"GFP response, % of DMSO",[9]; [22],91.2%
same,double positive events,[10],56.7%
same,vesicle binding response,[10],201% (inactive)
C[C@H]1C[C@@H]2[C@H]([C@@H](O)C[C@@]3(C)[C@H]2CC[C@]3(O)C(=O)CO)[C@@]2(C)C=CC(=O)C=C12,percent of DMSO control GFP,[1],85.8% (active)
same,GFP response vs DMSO,[2],145% (active)
same,percent response of DMSO control,[3],93.9% (inactive)
same,GFP response vs DMSO,[4],80.3% (inactive)
same,"GFP response, % of DMSO",[5],83.6% (inactive)
same,GFP response vs DMSO,[6],96.6% (inactive)
same,GFP response vs DMSO,[6]; [21],96.6%
same,GFP response vs DMSO,[6]; [22],96.6%
same,GFP response relative to DMSO,[7],103% (inactive)
same,GFP response relative to DMSO,[7]; [23],102%
same,GFP response relative to DMSO,[7]; [24],99.3%
same,GFP response vs DMSO,[8],105% (inactive)
same,"GFP response, % of DMSO",[9],99.7% (inactive)
same,"GFP response, % of DMSO",[9]; [21],99.1%
same,"GFP response, % of DMSO",[9]; [22],98.5%
same,double positive events,[10],77.3%
same,vesicle binding response,[10],227% (inactive)

# — PubChem BioAssay
